Screening data deposited in PubChem BioAssay by National Center for Advancing Translational Sciences (NCATS).
Only some compounds are listed: those with a hit (about 21% of all), similar ones and a draw of the others.
IL-1B inflam inh: inhibitors of inflammasome signaling (IL-1 beta secretion); THP-1 LPS/ATP IL-1B secretion, AlphaLISA, 16 h; hits give low values; AID 743279; activity change, % at 57.5 µM; 4.7% of 360,000 active; in the data active means activity change below about -50%; inconclusive means mostly about -30% to -49%
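THP-1 cells pretreated 1 hr with compounds (up to 57.5 uM final), then stimulated with LPS (250 ng/mL final) plus ATP (1.25 mM final); secreted IL-1B measured by AlphaLISA after 16 hr, decreased signal indicating inhibition.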
Gal4-VP16 FLuc: counter-screen for ROR gamma inhibitors: Gal4-VP16 reporter; Drosophila S2 Gal4-VP16 UAS-luciferase, luminescence, 20 h; Potency, µM (top dose mostly 53.6 µM), for inactives: top-dose activity, negative = inhibition, most hits filed as inhibitors; 3.5% of 310,000 active;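 further: Gal4-VP16 expression switched on by copper sulfate through the metallothionein promoter; potency means the concentration at half of the fitted maximal effect; nearly all actives have a fitted effect of over 50% in size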
ELG1 DNA repair: blocks ELG1-dependent DNA repair in HEK293T cells; 2.3% of 330,000 active; Potency, µM (doses to about 46.1 µM), for inactives: at the top dose activity change, negative = inhibition, most hits filed as inhibitors; HEK293T ELG1-luciferase reporter, luminescence, 16 h; DNA damage induced by 5-fluorouridine; AID 504467; further: potency means the concentration at half of the fitted maximal effect; nearly all actives have a fitted effect of over 55% in size
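HEK293T cells expressing luciferase-tagged ELG1 (2,000/well) received 5-Fluorouridine plus compound or DMSO for 16 hr at 37 °C. Luciferase was read by ONE-Glo luminescence after 30 min at room temperature.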
RORg inh: inhibitors of mouse ROR gamma transcriptional activity. Potency, µM (titrated, usually from 53.6 µM), for inactives: at the highest dose activity change, negative = inhibition, most hits filed as inhibitors. Drosophila S2 Gal4-RORgamma UAS-luciferase reporter, 20 h. P51450. 5.4% of 310,000 active; further: potency means the concentration at half of the fitted maximal effect; nearly all actives have a fitted effect of over 60% in size
Target sequence (P51450 whole entry, looked up, the tested form may be a part): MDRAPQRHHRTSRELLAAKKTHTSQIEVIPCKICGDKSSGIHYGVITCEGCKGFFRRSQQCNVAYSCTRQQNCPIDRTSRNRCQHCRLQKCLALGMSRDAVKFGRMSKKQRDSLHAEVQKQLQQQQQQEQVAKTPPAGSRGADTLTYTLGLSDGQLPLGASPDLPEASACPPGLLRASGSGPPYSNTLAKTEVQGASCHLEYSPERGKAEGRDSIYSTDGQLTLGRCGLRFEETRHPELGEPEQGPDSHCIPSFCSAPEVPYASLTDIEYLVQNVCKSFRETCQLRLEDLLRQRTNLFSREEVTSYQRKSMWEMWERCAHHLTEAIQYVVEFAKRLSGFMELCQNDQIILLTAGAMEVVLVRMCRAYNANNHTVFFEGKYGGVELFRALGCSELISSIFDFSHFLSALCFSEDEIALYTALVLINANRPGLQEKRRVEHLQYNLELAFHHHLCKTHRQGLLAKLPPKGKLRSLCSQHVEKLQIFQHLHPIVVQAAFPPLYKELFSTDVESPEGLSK
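Drosophila S2 cells stably expressing Gal4-DBD/mouse RORγ fusion under metallothionein promoter plus UAS-luciferase; compound 1 h, then 700 uM CuSO4 induction for 20 h at ambient temperature; inhibition read as reduced luminescence.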
DT40 TDP1 no CPT: qHTS for Inhibitors of human tyrosyl-DNA phosphodiesterase 1 (TDP1): qHTS in cells in absence of CPT; DT40 Tdp1-/- hTDP1 cells, no CPT, ATP luminescence, 48 h; 15% of 420,000 active; Potency, µM (highest dose often 46.2 µM), for inactives: top-dose activity change, negative = growth inhibition, actives largely listed as inhibitors; further: potency means the concentration at half of the fitted maximal effect; nearly all actives have a fitted effect of over 55% in size
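Camptothecin absent (DMSO only). Human TDP1-complemented DT40 knockout cells, 400 cells/well, 37 °C for minimum 48 hr; ATP measured via CellTiter-Glo, 30 min dark incubation, luminescence.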
TDP1 cell CPT: DT40-hTDP1 cell growth loss with CPT; chicken DT40 Tdp1-/-;hTDP1 cells + 20 nM CPT, ATP luminescence, 48 h; Potency, µM (titrated, usually from 46.2 µM), inactives show at the top dose activity change, negative = growth inhibition, actives largely listed as inhibitors; 12% of 420,000 active; further: potency means the concentration at half of the fitted maximal effect; nearly all actives have a fitted effect of over 55% in size
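Chicken DT40 Tdp1-/- cells complemented with human TDP1, 400 cells/well, exposed to compounds plus 20 nM camptothecin for at least 48 h at 37 C; viability read as ATP content by CellTiter-Glo luminescence.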
An asterisk follows results filed as active; [ ] = another dose, or the depositor's remark. Unless noted, the call rests on the fitted dose curve; in most records, active means well fitted curve in the direction sought with a large enough effect; inconclusive means small, poorly fitted or top-dose-only effect, or another doubt; inactive means no such curve, though single readings can be large; an effect the other way counts as inactive or inconclusive. On the % scale 0 is the no-effect control and ±100 the full control effect.

Screening COc1ccc(C(=O)COC(=O)[C@H](C)NS(=O)(=O)c2ccc(NC(C)=O)cc2)cc1OC returned IL-1B inflam inh -92.8*, DT40 TDP1 no CPT -7.6% and TDP1 cell CPT -5.5%.
CCN(CC)c1ccc(NC(=O)c2cnn(-c3ccccc3)c2-n2cccc2)c(C)c1 was read as DT40 TDP1 no CPT 10.3µM* and TDP1 cell CPT 14.6µM*.
Cn1c(=O)n(C)c2cc(S(=O)(=O)Nc3ccccc3)ccc21 was read as IL-1B inflam inh -15.4, Gal4-VP16 FLuc 3.6%, ELG1 DNA repair inconclusive, RORg inh 73.5%, DT40 TDP1 no CPT inconclusive and TDP1 cell CPT -15.8%.
CC(=O)NC(=S)Nc1ccc(NC(=S)NC(=O)c2cccs2)cc1 was read as IL-1B inflam inh 25.2, Gal4-VP16 FLuc -5.5%, ELG1 DNA repair 8.1%, RORg inh -1.7%, DT40 TDP1 no CPT 4.1% and TDP1 cell CPT -5.5%.
O=C(c1csnn1)N1CCC2(CC1)CCN(c1ncccn1)CC2 was read as Gal4-VP16 FLuc 3.7%, RORg inh 6.5%, DT40 TDP1 no CPT inconclusive and TDP1 cell CPT 6.2%.
`CCc1ccc(C(=O)COC(=O)C(Cc2c[nH]c3ccccc23)NC(=O)c2ccc(Br)cc2)cc1` (configuration not stated) gave DT40 TDP1 no CPT -28.3% and TDP1 cell CPT -21.9%.
For CCN(CC)C(=O)C1=C(C)N(Cc2ccc(OC)cc2)C(=O)C(CC(=O)NCC2CCCCC2)C1 (configuration not stated) the results were IL-1B inflam inh -12.3, DT40 TDP1 no CPT 20.6µM* and TDP1 cell CPT inconclusive.
Screening COC(=O)c1cc(Cl)ccc1NCC(N)c1ccccc1 (configuration not stated) returned IL-1B inflam inh inconclusive, DT40 TDP1 no CPT inconclusive and TDP1 cell CPT 18.4µM*.
For Cc1ccc(NC(=O)Cn2c(=O)n(Cc3nc(-c4ccccc4)no3)c(=O)c3cc4c(cc32)OCO4)cc1C the results were DT40 TDP1 no CPT inconclusive and TDP1 cell CPT -9.2%.
`CC1(C)[C@H]2CC[C@]1(C)[C@H](O)C2` gave DT40 TDP1 no CPT -8.1% and TDP1 cell CPT 9.9%.
Screening CCOC(=O)c1c(C)oc2c1C(=O)c1ccccc1C2=O returned IL-1B inflam inh 60.4, Gal4-VP16 FLuc -22.4%, ELG1 DNA repair 7.3µM*, RORg inh inconclusive, DT40 TDP1 no CPT 4.11µM* and TDP1 cell CPT 4.61µM*.
`CC1CCN(c2nn3c(=O)c(C(=O)NCCc4ccccc4)cnc3s2)CC1` gave DT40 TDP1 no CPT inconclusive and TDP1 cell CPT 9.2µM*.
Screening CCC(C)NC(=O)c1ccc2nc(-c3ccco3)c(-c3ccco3)nc2c1 (configuration not stated) returned DT40 TDP1 no CPT 12.6µM* and TDP1 cell CPT 15.8µM*.
COc1ccc(-n2c(=O)c3c4c(sc3n(Cc3ccccc3)c2=O)CCC4)c(OC)c1 was read as DT40 TDP1 no CPT 23.1µM* and TDP1 cell CPT inconclusive.
Screening NCCCC[C@H]1CN=C(N)N1CC1CCCCC1 returned IL-1B inflam inh -0.7, DT40 TDP1 no CPT -2.9% and TDP1 cell CPT -13.8%.
`COc1ccc2c(c1)Cc1sc(NC(=O)c3ccccc3)nc1-2` gave IL-1B inflam inh -4.4, Gal4-VP16 FLuc -25.8%, ELG1 DNA repair inconclusive, RORg inh 11.2µM*, DT40 TDP1 no CPT inconclusive and TDP1 cell CPT inconclusive.
`Cc1ccc(C)c(CN2C(=O)c3ccccc3Sc3ccc(C(=O)NCCCOC(C)C)cc32)c1` gave DT40 TDP1 no CPT 20.6µM* and TDP1 cell CPT inconclusive.
For COc1nnc(-c2ccc(N3CCCCC3)c(NC(=O)c3ccccc3Cl)c2)c2ccccc12 the results were DT40 TDP1 no CPT 6.51µM* and TDP1 cell CPT 6.51µM*.
`CC1CN(C(=O)c2cc(S(=O)(=O)N3CCCC3)ccc2Cl)CC(C)O1` (configuration not stated) gave IL-1B inflam inh 45.2, ELG1 DNA repair -3.9%, DT40 TDP1 no CPT inconclusive and TDP1 cell CPT -19.2%.
CCCCCCCCCCCCOCCCN was read as Gal4-VP16 FLuc -4.4%, RORg inh 16.8%, DT40 TDP1 no CPT inconclusive and TDP1 cell CPT -21.1%.
Cc1nc(/C(=N/O)C(N)=O)cs1 was read as IL-1B inflam inh 19.0, Gal4-VP16 FLuc -1.2%, ELG1 DNA repair -1.3%, RORg inh -14.4%, DT40 TDP1 no CPT 10.7% and TDP1 cell CPT -11.3%.
COc1cccc(C(=O)N2CCC[C@H]2C(=O)N2CCC[C@H]2C(=O)N(C)Cc2ccccc2)c1 was read as IL-1B inflam inh 7.8, DT40 TDP1 no CPT 2.7% and TDP1 cell CPT -10.9%.
`O=S(=O)(c1ccccc1)n1cc(-c2cccc3nccn23)c2ccccc21` gave IL-1B inflam inh 16.0, DT40 TDP1 no CPT inconclusive and TDP1 cell CPT inconclusive.
`COc1cc(C(CC(=O)Nc2cc(C)ccc2C)N2Cc3ccccc3C2=O)cc(OC)c1OC` (configuration not stated) gave DT40 TDP1 no CPT inconclusive and TDP1 cell CPT -16.7%.
Screening COc1ccccc1CC(=O)Nc1ccc(Cl)cc1C(=O)O returned IL-1B inflam inh 36.5, Gal4-VP16 FLuc -4.0%, ELG1 DNA repair -1.1%, RORg inh 0.8%, DT40 TDP1 no CPT -11.0% and TDP1 cell CPT 20.7%.
Screening CC(C)NC(=O)Nc1ccc2c(c1)C(=O)N([C@@H](C)CO)C[C@@H](C)[C@H](CN(C)Cc1ccccc1)OCCCC[C@H](C)O2 returned IL-1B inflam inh -11.9, DT40 TDP1 no CPT inconclusive and TDP1 cell CPT -18.6%.
`Cc1ccc(C2=NNC(c3cccc(F)c3)S2)cc1` (configuration not stated) gave IL-1B inflam inh 39.2, Gal4-VP16 FLuc 7.08µM*, ELG1 DNA repair inconclusive, RORg inh 6.31µM*, DT40 TDP1 no CPT -6.7% and TDP1 cell CPT -17.3%.
Screening NC(=O)CSc1nnc(-c2ccco2)n1-c1ccc(F)cc1 returned IL-1B inflam inh 0.0, DT40 TDP1 no CPT inconclusive and TDP1 cell CPT -4.6%.
